The values that follow come from ChEMBL document CHEMBL3988442, “University of Dundee, Small-Polar-MMV Screening Library” (2021).

In all, about 48,000 compounds went through this assay and about 13,000 (27%) showed an effect of 50% or more. The list shows a part of the results.

This assay has as its system Wolbachia pipientis. As to the kind of experiment: Anti-Wolbachia Cell-Based Screen. The assay is classed as functional. Also on record: scale not given: in the data most compounds retested in dose-response had high values. As to conditions: 5 µM.
On to `CN1C[C@@H](C(=O)NC(C)(C)C)[C@@]2(CCc3ccccc3C(=O)N2)C1`, for which the “Percent Effect” value is 141.5%.
Regarding `CC(CC#N)N(C)Cc1ccc(F)cc1C#N` (stereo not drawn), the “Percent Effect” value is given as 3.658%.
Under `CCN(Cc1cc(F)c(OC)c(Cl)c1)Cc1noc(CC(C)C)n1` stands -0.0931%; under `CN1C[C@@H](F)[C@@H](OCc2nc3ccccc3[nH]2)C1`, -2.12%; under `Cc1ccc(CN2CCc3c(CN4CCCC4)n[nH]c3C2)s1.O=C(O)C(F)(F)F.O=C(O)C(F)(F)F`, -6.492%.
Turning to `O=C(O)Cc1nc2nccc(-c3ccc(F)cc3)n2n1`, the “Percent Effect” value stood at 127%.
`O=C1CCCN1Cc1ncn2c1CN(C(=O)NC1CCCC1)CCC2`: the “Percent Effect” value was 86.82%.
The figure for `CCN(CC)C(=O)c1cc(Br)cc(S(=O)(=O)N2CCOCC2)c1F` is -12.93%; for `Cc1ccc(CN(CCCO)Cc2nc3ccccc3[nH]2)s1` it is -7.789%.
Take `O=C(c1cnc(Nc2ccccc2)nc1)N1CCC(O)(CO)CC1`: the “Percent Effect” value was found to be -9.694%.
As to `CCC(=O)NCc1ccccc1Cn1ccnc1`, the “Percent Effect” value is recorded as 2.122%.
For `CCN(C(=O)CN1CCCC1c1ccc(F)cc1)c1ccccc1C` (stereo not drawn), the “Percent Effect” value is on record as -2.599%.
Turning to `Fc1ccc(OCCCNC2=NCCCN2)cc1.I`, the “Percent Effect” value was determined as 81.36%.
For the molecule `Cc1nc(CCNC(=O)NC2CCN(c3ncccn3)CC2)cs1`, the “Percent Effect” value is reported as 9.255%.
Under `O=C(N1CCCCC1)N1CCCC1c1nnc2n1CCNC2` (stereo not drawn) stands 113%; under `O=C(NCc1ccccc1CO)Nc1ccc2c(c1)CCC2`, -12.78%.
Take `CC[C@@H]1N(Cc2nccs2)CCC[C@]12CCC(=O)N2C.O=C(O)C(F)(F)F`: the “Percent Effect” value turned out to be 109.2%.
In the case of `COc1cc(Br)c(S(=O)(=O)NC(=O)C(C)OC)cc1OC` (stereo not drawn), the “Percent Effect” value is 2.536%.
On to `COc1ccc(CC(=O)N2CCCCC2Cn2cccn2)cc1` (stereo not drawn), for which the “Percent Effect” value is on record as 136.1%.
Under `CN1CCC(NC(=O)NCc2csc(Br)c2)CC1` stands -1.868%.
Take `CCC(=O)CNC(=O)CCn1nc2ccccn2c1=O`: the “Percent Effect” value was -17.3%.
Take `CN1CCCC1c1cccc(Cc2ccc(F)cc2)n1` (stereo not drawn): the “Percent Effect” value was 109.9%.
Under `COc1ccnc(N2CCN(C(=O)c3cnc(C4CC4)s3)CC2)n1` stands -14.05%.
For `CCC1c2cccn2CCN1C(=O)c1ccc2nonc2c1` (stereo not drawn), the “Percent Effect” value is given as -3.198%.
For the molecule `Cc1cc(-c2ccccc2C(=O)O)nc(C2CCCN2S(C)(=O)=O)n1` (stereo not drawn), the “Percent Effect” value turned out to be 105.2%.
Take `COCCN(C)C(=O)c1ccccc1-n1cccn1`: the “Percent Effect” value was found to be 3.962%.
On to `CNCc1ccc([C@@H]2CN(C(C)=O)C[C@H]2C(N)=O)cc1.Cl`, for which the “Percent Effect” value is recorded as 129.4%.
Under `CNC(=O)c1cc(C2CCCNC2)n[nH]1.Cl` (stereo not drawn) stands 96.41%; under `Cc1nn(C)c2nc(N(Cc3ccccn3)CC3CCCO3)sc12` (stereo not drawn), -1.375%.
The figure for `Cc1nnc(NC(=O)NCc2cc(F)cc(F)c2)s1` is 4.254%.
As for `CN(CC(N)=O)CC(=O)N(C1=CCCCC1)C1CC1`, the “Percent Effect” value is -2.779%.
In the case of `Cc1ccccc1N1CC2(CCN(Cc3nccn3C)C2)CC1=O.O=C(O)C(F)(F)F` (stereo not drawn), the “Percent Effect” value is on record as 12.68%.
Under `COCC(=O)N1CCC(C(=O)Nc2ccc(S(N)(=O)=O)cc2)CC1` stands -0.7847%.
For the molecule `Cc1cc(C(=O)NCCc2nc3c(s2)CCCC3)n(C)n1`, the “Percent Effect” value is 113.4%.
Under `COc1cc(C#N)ccc1OCC(=O)N(C1CC1)C(C)c1ccco1` (stereo not drawn) stands -6.369%; under `CC(Cn1cccn1)NC(=O)Nc1ccc(N2CCCC2)nc1` (stereo not drawn), -16.81%; under `O=C(c1cccnc1-n1cncn1)N1CCN(CC2CC2)CC1`, -14.6%.
Regarding `COc1cc(C(=O)N2CCCC2CC(=O)c2cnn(C)c2)ccc1F` (stereo not drawn), the “Percent Effect” value is -15.51%.
For `COc1ccc(C(CC(=O)NCc2n[nH]c(N)n2)c2ccccc2)cc1` (stereo not drawn), the “Percent Effect” value was found to be -21.33%.
Turning to `CN(C(=O)OC(C)(C)C)C1CCN(C(=O)c2cc(Cl)c[nH]2)C1` (stereo not drawn), the “Percent Effect” value is recorded as 3.471%.
Regarding `COc1cccc(-c2n[nH]cc2C(=O)NC(C)c2n[nH]c(C)n2)c1` (stereo not drawn), the “Percent Effect” value is 6.595%.
Take `CCN1CCCCC1C(=O)N1CCc2onc(-c3ccc(Cl)cc3)c2C1` (stereo not drawn): the “Percent Effect” value was 6.805%.
Under `O=c1n(CCSCc2ccccc2F)nc2ccccn12` stands 16.6%; under `CC(C)Cn1ncc2cc(C(=O)N(C)Cc3cccc(O)c3)cnc21`, -1.61%; under `CCOc1ccc(CCCC(=O)N2CC[C@H](NC(C)=O)C2)cc1C`, 116.5%.
Take `Cn1cccc1C(O)CNC(=O)COc1ccc(Cl)cc1Cl` (stereo not drawn): the “Percent Effect” value is recorded as 19.06%.
For `N#Cc1cccc(OC2CCN(C(=O)c3cncc(O)c3)CC2)c1`, the “Percent Effect” value is given as -9.362%.
As for `CCCN1CCN(Cc2nc3ccccc3[nH]2)[C@H]2CS(=O)(=O)C[C@H]21`, the “Percent Effect” value is -8.969%.
`CCN1CCN(C2CCN(Cc3ncc(C(C)(C)C)o3)CC2)C1=O`: the “Percent Effect” value is given as -2.934%.
Regarding `Cc1nc2c(c(NCc3cc4ccccc4s3)n1)CCNCC2`, the “Percent Effect” value is on record as -2.145%.
Under `Cc1nc(C)c(C(=O)NCc2nc3cccc(C)c3n2C)o1` stands 31.6%; under `Cc1cc(NC2CCN(CC3CCCO3)CC2)n2nc(C)c(C)c2n1` (stereo not drawn), 11.1%.
Regarding `O=C(O)C(F)(F)F.O=C(O)C(F)(F)F.O=C(O)C(F)(F)F.c1cnn(C[C@@H]2C[C@@H]3CN(CC4CC4)CC[C@@H]3N2c2nccs2)c1`, the “Percent Effect” value came out at 119.3%.
In the case of `CNS(=O)(=O)CC1CCCN1c1ccc(Br)cn1` (stereo not drawn), the “Percent Effect” value is -12.02%.
Consider `CC(=O)N1CCC(NC2(Cc3cc(CC(C)C)on3)COC2)CC1`, for which the “Percent Effect” value turned out to be 8.31%.
The figure for `O=C1COC2(CCN(C(=O)c3ccoc3)CC2)CN1Cc1cccnc1` is 89.17%; for `NC(=O)c1ccc(S(=O)(=O)NC2CCN(Cc3ccccc3)C2=O)cc1` (stereo not drawn) it is -1.969%; for `O=S(=O)(C1CC1)N1CCC2(CC1)CC(Oc1ccccn1)CO2` (stereo not drawn) it is -5.73%.
In the case of `CCNc1ncc(C(=O)N2CCOC(CCCc3ccccc3)C2)cn1` (stereo not drawn), the “Percent Effect” value was 15.39%.
For `C[C@@H]1CN(CCOc2ccc(F)cc2)CC[C@@]1(O)C1CCOCC1`, the “Percent Effect” value is 93.05%.
Consider `Fc1ccccc1Cc1noc(CN2CCCC(CN3CCCC3)C2)n1` (stereo not drawn), for which the “Percent Effect” value is recorded as -1.357%.
As for `CCCn1ncc(-c2ccnc(NC3CCCc4ccccc43)n2)c1C` (stereo not drawn), the “Percent Effect” value was -7.325%.
On to `CCOCC1CN(C(=O)c2ccco2)Cc2nn(C)cc21` (stereo not drawn), for which the “Percent Effect” value is on record as 6.633%.
As for `COc1ccc(NC(=O)N2CCCCC2c2ncc[nH]2)cc1` (stereo not drawn), the “Percent Effect” value is 18.67%.
With `CC[C@@]1(O)CCN(c2ncc(Cl)cc2F)C[C@H]1O`, the “Percent Effect” value was determined as -11.81%.
In the case of `Cc1cccc(-c2noc(CN3CCC(N4CCNC4=O)CC3)n2)c1`, the “Percent Effect” value came to 0.5199%.
As for `COc1cccc(CNCc2nc3ccccc3c(=O)[nH]2)c1`, the “Percent Effect” value is 145%.
Consider `Cn1c2c(ccc1=O)CC(Nc1ncc(F)cn1)CC2.O=C(O)C(F)(F)F` (stereo not drawn), for which the “Percent Effect” value is on record as -3.561%.
`O=C(O)c1ccccc1CN1CCCC(Cc2ccn[nH]2)C1` (stereo not drawn): the “Percent Effect” value amounted to 106.4%.
Turning to `O=C(CCc1nc(Cl)n[nH]1)N1CCC2(CCCN(CC3CCC3)C2=O)C1` (stereo not drawn), the “Percent Effect” value turned out to be -5.22%.
Under `O=C(CSCc1ccncc1)NCC1CCN(C2CC2)C1` (stereo not drawn) stands 13.02%; under `COc1ccc(CCNC(=O)NC2CC(=O)N(c3ccccc3)C2)cc1` (stereo not drawn), 13.52%.
For `NC(=O)CN1CCCC(CCCc2ccccn2)(C(N)=O)C1` (stereo not drawn), the “Percent Effect” value worked out at 100.4%.
As to `Cc1noc(C(C)C)c1C(=O)NCC1CCN(c2ccccc2)C1` (stereo not drawn), the “Percent Effect” value stood at -7.701%.
Under `O=C(C[S+]([O-])Cc1ccc(F)cc1)N1CCc2sccc2C1` (stereo not drawn) stands 1.066%; under `CC(C)[C@@H]1CN(C(=O)NCCc2ccccc2)C[C@H]1NS(=O)(=O)N(C)C`, -13.11%; under `CC(C)(C)c1coc([C@@H]2COCCN2Cc2c[nH]cn2)n1`, -1.373%.
The figure for `CN(CC(=O)N1CCCC1Cn1cccn1)c1cnccn1` (stereo not drawn) is -3.712%; for `CCn1ccnc1CN1CCN(C(C)C(=O)N2CCCC2)CC1` (stereo not drawn) it is 111.2%.
Take `CC(C)C(=O)N1CCC2(CC1)NC(=O)c1ccccc12.Cl`: the “Percent Effect” value is -14.83%.
As for `CCC(C)[C@H](NC(=O)c1cc(Br)ccc1-n1cnnn1)C(=O)OC` (stereo partly drawn), the “Percent Effect” value is 6.622%.
Turning to `Cn1nc(C2CCNC2)c2c(C(=O)NCC(F)(F)F)cc(C3CC3)nc21` (stereo not drawn), the “Percent Effect” value was found to be 104.4%.
On to `Cc1c(C(=O)N2CCC3(CCCN(CC4CC4)C3=O)C2)ccn1C` (stereo not drawn), for which the “Percent Effect” value is recorded as -5.125%.
Under `CC(C)c1nc2c(n1C)CCN(CCc1ccccn1)C2` stands 5.197%.
As to `O=C(NC[C@H]1OC[C@@H](N(CC2CC2)CC2CC2)[C@@H]1O)Nc1ccccc1`, the “Percent Effect” value is -9.212%.
Turning to `c1cnc(N2CCN(Cc3nnnn3C3CC3)CC2)nc1`, the “Percent Effect” value was -20.27%.
Consider `CCC(CC)C(=O)N1CCN(C)c2ncccc2C1`, for which the “Percent Effect” value is recorded as -0.9461%.
As to `COCC(=O)N1CCC2(CCC2N(C)Cc2ccco2)CC1.O=C(O)C(F)(F)F` (stereo not drawn), the “Percent Effect” value is on record as -4.207%.
As to `CC(=O)NC1CCCN(c2ccc(C#N)cc2C(F)(F)F)C1` (stereo not drawn), the “Percent Effect” value turned out to be 47.21%.
As for `COc1ccc(NC(=O)N2CCC(c3noc(C)n3)CC2)cc1C`, the “Percent Effect” value is recorded as -0.09079%.
As for `CCn1ncc2c1C(COC)N(C(=O)c1ccsc1)CC2.O=C(O)C(F)(F)F` (stereo not drawn), the “Percent Effect” value is 90.11%.
For `CC(C)c1nc(O)c2nnn(C[C@H]3CCCN(Cc4ccsc4)C3)c2n1`, the “Percent Effect” value turned out to be 131.3%.
In the case of `O=C(CCCc1nnc(-c2ccccc2)o1)N1CCN(CCO)CC1`, the “Percent Effect” value is given as -6.561%.
As for `CN1CCN(Cc2c(-c3ccco3)[nH]c3ncccc23)CC1`, the “Percent Effect” value was 119.4%.
Turning to `CC(C)N(C)S(=O)(=O)N(Cc1cccs1)Cc1cccs1`, the “Percent Effect” value is given as -8.549%.
Under `Cc1nn(C)cc1-c1cc(C(=O)NCC(C)(C)c2ccc(F)cc2)n[nH]1` stands 130.7%.
`Cc1cc(C(=O)NCc2csc(N(C)C)n2)c2ccc(C)c(C)c2n1`: the “Percent Effect” value is 2.506%.
For `C[C@@H]1CN(Cc2cc(C3CCCCC3)no2)CC[C@@]1(O)C1CC1`, the “Percent Effect” value is 9.24%.
For `O=C(C1CCC2(CCN(c3nncs3)CC2)C1)N1CCCC1` (stereo not drawn), the “Percent Effect” value worked out at -10.32%.
Turning to `O=C(NCc1ccccn1)c1nnn(-c2ccc(Br)cc2)n1`, the “Percent Effect” value is given as 7.96%.
The figure for `CC(c1cccc(O)c1)N(C)S(=O)(=O)c1cccnc1` (stereo not drawn) is -4.431%; for `CCN1C(=O)CC(c2cccnc2)C12CCN(c1ncc(F)cn1)CC2` (stereo not drawn) it is -11.62%.
`Cc1cccc(C(=O)NCCS(=O)(=O)Cc2ccccc2)c1`: the “Percent Effect” value was determined as -4.406%.
Turning to `Cc1cc(NC(=O)NCC(c2ccc(C)o2)N2CCOCC2)n(C)n1` (stereo not drawn), the “Percent Effect” value was 126.3%.
As to `COc1ccc2c(C)c(C(=O)NC3CCCOC3)oc2c1` (stereo not drawn), the “Percent Effect” value is recorded as -7.174%.
Consider `CNC(=O)C1Cn2ccnc2C2(CCN(C(=O)c3ccccn3)CC2)O1` (stereo not drawn), for which the “Percent Effect” value is -8.502%.
`Cc1cnc(-c2nc(O)c3c(n2)CN(C(=O)C2CCOC2)CC3)cn1` (stereo not drawn): the “Percent Effect” value came to 177.2%.
Turning to `CC(C)(C)C(=O)N1CCC(c2nc(O)cc(-c3ccncc3)n2)CC1`, the “Percent Effect” value worked out at 112.4%.
